# About 83,000 compounds went through this panel and 20% of them were active in at least one assay; those are over-represented in the sample as a whole.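 Interpretation: 100, growth as untreated; towards 0, rising growth inhibition; 0, no net growth; 0 to -100, cell death. Compounds scoring below 10 were considered active.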 Active and inactive are the calls of the source.
# Test system: TK-10 renal
# Test: NCI-60 one-dose screen, 48 h (100 = growth as untreated, 0 = no growth, -100 = all killed)
# Conditions: 10 µM unless noted
row,Structure (SMILES),growth
1,O=C1/C(=C/c2ccc(F)cc2)CN(C(=O)CCN2CCC(=NO)CC2)C/C1=C\c1ccc(F)cc1,-5.74% (active)
2,CC/C=C\C[C@H](O)C/C=C1/C(=O)C=C[C@@H]1C/C=C\CCCC(N)=O,-13% (active)
3,CC/C=C\C[C@H](F)C/C=C1/C(=O)C=C[C@@H]1C/C=C\CCCC(=O)OC,50.4% (inactive)
4,Nc1nc2c(c3ncccc13)C(c1ccc(Cl)c(Cl)c1)Cc1ncccc1-2 (stereo unspecified),29.5% (inactive)
5,Cn1c(=O)c2c(ncn2CC[N+](C)(C)C)n(C)c1=O,91.8% (inactive)
6,O=C(O)c1cccc2c1-c1ccccc1C2=O,91.1% (inactive)
7,CCOC(=O)C(C#N)C1CCCCC1 (stereo unspecified),91.5% (inactive)
8,CCCCNP1(NCCCC)=NP(NCCCC)(NCCCC)=NP(NCCCC)(NCCCC)=NP(NCCCC)(NCCCC)=N1,13.6% (inactive)
9,CC(=O)C1=C(O)C=C2Oc3c(C(=O)/C=C/c4cc(C(F)(F)F)cc(C(F)(F)F)c4)c(O)c(C)c(O)c3[C@]2(C)C1=O,-32.5% (active)
10,COc1ccc(OCC(=O)Nc2ccc(-c3nc4ccccc4s3)cc2C)cc1,64.9% (inactive)
11,CCCCCCCCCC(=O)Oc1ccc(/C(=C(/C)c2ccccc2)c2ccc(OCCN3CCCC3)cc2)cc1,43% (inactive)
12,COc1cccc(-c2nc3sccn3c2-c2ccnc(NCCCNS(=O)(=O)c3ccc(Cl)cc3)c2)c1,83.1% (inactive)
13,CC/C=C\C[C@H](O)C/C=C1/C(=O)C=C[C@@H]1C/C=C\CCCC(=O)NC,-8.31% (active)
14,COc1cccc(/C=C\C(=O)c2ccccc2)c1,102% (inactive)
15,C=C1CC2(OC1=O)C(=O)Nc1ccccc12 (stereo unspecified),22.3% (inactive)
16,Cc1ccc2c(c1)C(=O)/C(=C/c1ccc(OCC(=O)c3ccccc3)cc1)O2,127% (inactive)
17,CCN(C(=O)CN1CCN(c2cc3c(cc2F)c(=O)c(C(=O)O)cn3C2CC2)CC1)c1nc(-c2ccc(OC)cc2)cs1,77.2% (inactive)
18,CS(CCCCN=C=S)=NC(=O)c1c(F)c(F)c(F)c(F)c1F (stereo unspecified),66.6% (inactive)
19,Cc1ccccc1CCO,82.4% (inactive)

row,Structure (SMILES),growth
1,O=C(O)c1c([N+](=O)[O-])cnc2ccccc12,102% (inactive)
2,CC(=O)C1=C(O)C=C2Oc3c(C(=O)/C=C/c4cc(Cl)cc(Cl)c4)c(O)c(C)c(O)c3[C@]2(C)C1=O,-17.4% (active)
3,COc1cc(NC(N)=NCC(C)(C)COc2ccc(C(F)(F)F)cc2)cnc1C#N,62.5% (inactive)
4,CC1=CC(=O)CC(C)(C)[C@@]1(O)/C=C/[C@@H](C)O,108% (inactive)
5,OC(c1cc(-c2ccccc2)nc2ccc(Cl)cc12)C1CCCCN1 (stereo unspecified),71.3% (inactive)
6,CCC(=O)OCc1cccc(OC)c1,119% (inactive)
7,CCCCCCCCCCCCCC(=O)C(C)N (stereo unspecified),48.5% (inactive)
8,CC1=C(C)C(=O)OC([C@](C)(O)[C@]2(O)CC[C@@]3(O)[C@@H]4C[C@H]5O[C@]56CC=CC(=O)[C@]6(C)[C@H]4CC[C@]23COC(=O)c2ccc(C)o2)C1 (stereo partly specified),-89.8% (active)
9,C=C1CC[C@@H]2[C@](C)(COC(C)=O)[C@H](OC(C)=O)CC[C@@]2(C)[C@@H]1CC(Nc1ccc(S(=O)(=O)Nc2ccc(Cl)nn2)cc1)C1=CCOC1=O (stereo partly specified),69.8% (inactive)
10,CC(C)[C@H]1COC(=O)N1[C@@H]1C(=O)N([C@@H](CCC(=O)N2CCN(C3CCCC3)CC2)C(=O)N[C@@H]2CCCc3ccccc32)[C@@H]1/C=C/c1cccc(Br)c1,30.9% (inactive)
11,Cc1cc(Cl)ccc1Nc1nc(C(F)(F)F)ccc1C(=O)N/N=C/c1ccc(F)cc1,0.832% (active)
12,Cn1c(=O)c2[nH]c(C(O)C(O)C(O)C(O)CO)nc2n(C)c1=O (stereo unspecified),103% (inactive)
13,C(=N\Nc1ccccn1)/c1ccccn1,17.5% (inactive)
14,COc1cccc(-c2cn3c(ccc4ccccc43)n2)c1,88.8% (inactive)
15,COc1ccc2c(c1)C(=O)/C(=C/c1cccc(OCC(=O)Nc3nc4c(s3)CCCC4)c1)O2,-69.6% (active)
16,c1ccc(-c2nc(N3CCOCC3)c3c4c(sc3n2)CCCCC4)nc1,45.1% (inactive)
17,COc1ccc(-c2cn3c(ccc4ccccc43)n2)cc1,126% (inactive)
18,COc1cc(OC)c(/C=C/C(=O)c2c(OC)cc(OC)cc2OC)c(OC)c1,46.8% (inactive)
19,COc1ccc(-c2cc(-c3ccc(N(C)C)cc3)nc(NC(=O)c3ccncc3)n2)cc1,105% (inactive)

# Test system: ACHN renal
# Test: as above
# Conditions: 10 µM unless noted
row,Structure (SMILES),growth
1,O=C1/C(=C/c2ccc(F)cc2)CN(C(=O)CCN2CCC(=NO)CC2)C/C1=C\c1ccc(F)cc1,-66.3% (active)
2,CC/C=C\C[C@H](O)C/C=C1/C(=O)C=C[C@@H]1C/C=C\CCCC(N)=O,-82.2% (active)
3,CC/C=C\C[C@H](F)C/C=C1/C(=O)C=C[C@@H]1C/C=C\CCCC(=O)OC,-52% (active)
4,Nc1nc2c(c3ncccc13)C(c1ccc(Cl)c(Cl)c1)Cc1ncccc1-2 (stereo unspecified),30.2% (inactive)
5,Cn1c(=O)c2c(ncn2CC[N+](C)(C)C)n(C)c1=O,110% (inactive)
6,O=C(O)c1cccc2c1-c1ccccc1C2=O,94.4% (inactive)
7,CCOC(=O)C(C#N)C1CCCCC1 (stereo unspecified),99.4% (inactive)
8,CCCCNP1(NCCCC)=NP(NCCCC)(NCCCC)=NP(NCCCC)(NCCCC)=NP(NCCCC)(NCCCC)=N1,33.9% (inactive)
9,CC(=O)C1=C(O)C=C2Oc3c(C(=O)/C=C/c4cc(C(F)(F)F)cc(C(F)(F)F)c4)c(O)c(C)c(O)c3[C@]2(C)C1=O,-75.7% (active)
10,COc1ccc(OCC(=O)Nc2ccc(-c3nc4ccccc4s3)cc2C)cc1,99.4% (inactive)
11,CCCCCCCCCC(=O)Oc1ccc(/C(=C(/C)c2ccccc2)c2ccc(OCCN3CCCC3)cc2)cc1,35.2% (inactive)
12,COc1cccc(-c2nc3sccn3c2-c2ccnc(NCCCNS(=O)(=O)c3ccc(Cl)cc3)c2)c1,36.3% (inactive)
13,CC/C=C\C[C@H](O)C/C=C1/C(=O)C=C[C@@H]1C/C=C\CCCC(=O)NC,-86.1% (active)
14,COc1cccc(/C=C\C(=O)c2ccccc2)c1,75% (inactive)
15,C=C1CC2(OC1=O)C(=O)Nc1ccccc12 (stereo unspecified),7.77% (active)
16,Cc1ccc2c(c1)C(=O)/C(=C/c1ccc(OCC(=O)c3ccccc3)cc1)O2,100% (inactive)
17,CCN(C(=O)CN1CCN(c2cc3c(cc2F)c(=O)c(C(=O)O)cn3C2CC2)CC1)c1nc(-c2ccc(OC)cc2)cs1,78% (inactive)
18,CS(CCCCN=C=S)=NC(=O)c1c(F)c(F)c(F)c(F)c1F (stereo unspecified),52.4% (inactive)
19,Cc1ccccc1CCO,98.4% (inactive)

row,Structure (SMILES),growth
1,O=C(O)c1c([N+](=O)[O-])cnc2ccccc12,111% (inactive)
2,CC(=O)C1=C(O)C=C2Oc3c(C(=O)/C=C/c4cc(Cl)cc(Cl)c4)c(O)c(C)c(O)c3[C@]2(C)C1=O,-12.4% (active)
3,COc1cc(NC(N)=NCC(C)(C)COc2ccc(C(F)(F)F)cc2)cnc1C#N,62.9% (inactive)
4,CC1=CC(=O)CC(C)(C)[C@@]1(O)/C=C/[C@@H](C)O,109% (inactive)
5,OC(c1cc(-c2ccccc2)nc2ccc(Cl)cc12)C1CCCCN1 (stereo unspecified),22.1% (inactive)
6,CCC(=O)OCc1cccc(OC)c1,93% (inactive)
7,CCCCCCCCCCCCCC(=O)C(C)N (stereo unspecified),39.2% (inactive)
8,CC1=C(C)C(=O)OC([C@](C)(O)[C@]2(O)CC[C@@]3(O)[C@@H]4C[C@H]5O[C@]56CC=CC(=O)[C@]6(C)[C@H]4CC[C@]23COC(=O)c2ccc(C)o2)C1 (stereo partly specified),-95.7% (active)
9,C=C1CC[C@@H]2[C@](C)(COC(C)=O)[C@H](OC(C)=O)CC[C@@]2(C)[C@@H]1CC(Nc1ccc(S(=O)(=O)Nc2ccc(Cl)nn2)cc1)C1=CCOC1=O (stereo partly specified),16.1% (inactive)
10,CC(C)[C@H]1COC(=O)N1[C@@H]1C(=O)N([C@@H](CCC(=O)N2CCN(C3CCCC3)CC2)C(=O)N[C@@H]2CCCc3ccccc32)[C@@H]1/C=C/c1cccc(Br)c1,48.9% (inactive)
11,Cc1cc(Cl)ccc1Nc1nc(C(F)(F)F)ccc1C(=O)N/N=C/c1ccc(F)cc1,7.12% (active)
12,Cn1c(=O)c2[nH]c(C(O)C(O)C(O)C(O)CO)nc2n(C)c1=O (stereo unspecified),106% (inactive)
13,C(=N\Nc1ccccn1)/c1ccccn1,14.1% (inactive)
14,COc1cccc(-c2cn3c(ccc4ccccc43)n2)c1,40.1% (inactive)
15,COc1ccc2c(c1)C(=O)/C(=C/c1cccc(OCC(=O)Nc3nc4c(s3)CCCC4)c1)O2,-73.4% (active)
16,c1ccc(-c2nc(N3CCOCC3)c3c4c(sc3n2)CCCCC4)nc1,65.1% (inactive)
17,COc1ccc(-c2cn3c(ccc4ccccc43)n2)cc1,81.3% (inactive)
18,COc1cc(OC)c(/C=C/C(=O)c2c(OC)cc(OC)cc2OC)c(OC)c1,35.9% (inactive)
19,COc1ccc(-c2cc(-c3ccc(N(C)C)cc3)nc(NC(=O)c3ccncc3)n2)cc1,98.7% (inactive)
